Shown are actives, neighbours in structure and some others; about 0.33% of the full set was active somewhere.
FXIIa inh = blocks human coagulation factor XIIa activity; purified human FXIIa, AMC substrate fluorescence, 2 h; P00748; 33,000 compounds, 0.2% hits; inhibition, % at 10 µM; in the data active means inhibition above about 30%;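 further: 0% = enzyme with vehicle only and 100% = no enzyme blank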
FXIa inh = blocks human coagulation factor XIa activity; purified human FXIa, fluorogenic AMC substrate cleavage; inhibition, % at 10 µM; 33,000 compounds, 0.3% hits; AID 687;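 active means inhibition above 40% in the primary screen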;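 further: 0% = enzyme without compound and 100% = blank wells lacking enzyme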
Target sequence (P03951 19-387 limits assumed): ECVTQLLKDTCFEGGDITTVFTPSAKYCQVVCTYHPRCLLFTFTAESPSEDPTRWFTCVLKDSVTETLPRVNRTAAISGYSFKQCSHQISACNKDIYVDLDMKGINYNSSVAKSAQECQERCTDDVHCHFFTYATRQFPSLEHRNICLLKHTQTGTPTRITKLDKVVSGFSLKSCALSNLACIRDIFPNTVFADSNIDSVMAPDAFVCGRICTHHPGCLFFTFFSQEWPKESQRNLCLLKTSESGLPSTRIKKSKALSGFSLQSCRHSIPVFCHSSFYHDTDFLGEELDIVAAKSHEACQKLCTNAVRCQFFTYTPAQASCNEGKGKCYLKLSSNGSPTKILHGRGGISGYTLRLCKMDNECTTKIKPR
Target sequence (P03951 388-625 limits assumed): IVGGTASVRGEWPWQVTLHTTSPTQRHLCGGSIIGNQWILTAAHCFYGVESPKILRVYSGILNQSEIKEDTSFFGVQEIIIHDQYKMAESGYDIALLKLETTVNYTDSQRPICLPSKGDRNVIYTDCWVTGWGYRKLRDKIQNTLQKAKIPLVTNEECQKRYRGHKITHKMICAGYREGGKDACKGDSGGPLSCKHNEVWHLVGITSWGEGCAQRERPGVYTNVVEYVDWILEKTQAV
The depositor's hits bear a star; . = not tested or not shown.

SMILES	FXIIa inh	FXIa inh
Cc1ccc(-c2cc(-c3ccccc3)c3c(N)c(S(C)(=O)=O)sc3n2)cc1	51.1*	-5.4
CCN(C(=O)C1CCN(S(=O)(=O)c2ccc3c(c2)oc(=O)n3C)CC1)c1cccc(C)c1	6.3	3.2
CC1(C)Cc2cccc(OCC(=O)Nc3cccnc3Cl)c2O1	8.6	-1.8
COc1ccc(OCC(=O)Nc2cc(-c3nn(C)c(=O)c4ccccc34)ccc2OC)cc1	10.9	42.0*
COc1ccc(OCCSc2ncn[nH]2)cc1	-15.3	42.7*
Cc1ccc(NC(=O)CCn2cccc2)cc1C	5.7	-5.1
O=C(Nc1ccc(N2CCN(C(=O)c3ccccc3)CC2)cc1)c1ccc2c(c1)OCO2	.	36.0
CC1CCc2c(C(=O)Oc3cccc(-n4cnnn4)c3)csc2C1 (configuration not stated)	8.8	0.2
O=C(C1CCCCC1)N1CCCC(c2nc3c(nnn3Cc3ccccc3)c(=O)[nH]2)C1 (configuration not stated)	-12.7	-0.3
CNC(=O)CN(c1ccc(F)cc1)S(=O)(=O)c1cc(C)ccc1OC	4.5	19.4
O=C(c1ccccn1)N(Cc1ccco1)C1(C(=O)NC2CCCC2)CCCCC1	-13.1	23.6
COc1ccc(CN2CC(C(=O)NCc3ccc4c(c3)OCO4)CC2=O)cc1 (configuration not stated)	1.5	31.7
COc1ccccc1-n1cnnc1SCC(=O)Nc1nc(C)c(Cl)cc1Cl	4.6	43.4*
COc1ccc(C2C(=O)N(CCc3ccccc3)CC(=O)N2C2CCCCC2)cc1 (configuration not stated)	8.0	0.5
O=C(Nc1nc2n(n1)C(c1ccccc1)C=C(c1ccccc1)N2)c1ccco1 (configuration not stated)	25.0	1.5
Cc1cc(C)n(C(=O)CCCCCCCCC(=O)n2nc(C)cc2C)n1	8.2	4.7
Cc1onc(-c2c(Cl)cccc2Cl)c1C(=O)n1nnc2ccccc21	7.5	7.4
CCCC1CCc2c(sc(N)c2C(N)=O)C1 (configuration not stated)	7.2	52.3*
O=C(c1ccc2c(c1)OCO2)N1CCN(c2ccc(F)cc2)CC1	33.2*	3.8
O=C(CCl)Nc1cccn2ncnc12	7.3	-0.3
COC(=O)COc1ccc(S(=O)(=O)N2CCc3ccccc3C2)cc1C	6.4	14.7
COc1cc(OC)cc(-c2nc3ccccc3c(=O)o2)c1	15.4	-4.2
O=c1nc(-c2ccccc2)c2cc(Cl)ccc2[nH]1	-16.2	103.4*
COc1ccc(-c2nn(C)c(=O)c3ccccc23)cc1NC(=O)Cn1nc(-c2ccccc2)c2ccccc2c1=O	0.7	-5.1
O=C(CSc1nnc(COc2cccc3cccnc23)o1)N1CCN(C(=O)c2ccco2)CC1	8.7	-0.7
SMILES	FXIIa inh	FXIa inh
CCCCCCc1nc2ccccc2c(=O)n1NC(=O)c1c(O)c2cccc3c2n(c1=O)CCC3	8.8	-5.7
N#Cc1cc2c(nc1SCC(=O)Nc1sc3c(c1C#N)CCC3)CCCCCC2	7.1	-5.3
CCOC(=O)c1[nH]c2ccc(OC)cc2c1NC(=O)CN1CCc2ccccc2C1	0.5	-6.1
Cc1c(S(=O)(=O)N2CCOCC2)c(=O)n(C)c(=O)n1C	-8.8	-13.4
O=C(c1ccccc1)N1CCCC(c2nc3c(nnn3Cc3ccccc3)c(=O)[nH]2)C1 (configuration not stated)	36.9*	-2.1
CCN(CC)CCN(C)Cc1ccc(Br)cc1	-15.4	16.7
Cc1c(C(=O)OCC(C)C)[nH]c2c1C(=O)CC(c1cccs1)C2 (configuration not stated)	3.3	1.3
Cc1cc2nc(C)n(CCCNC(=O)Nc3cccc4ccccc34)c2cc1C	6.2	1.0
CCC(CO)NCc1ccc(OC2CCCC2)cc1 (configuration not stated)	-16.9	65.6*
O=C(CNC(=O)Cn1ccc2ccccc2c1=O)NCCCN1CCCCCC1	3.6	-6.8
CC(C)(C)C(=O)Nc1ccc(N2CCCC2)cc1	4.9	3.3
O=C(Oc1ccc2c(=O)c(Cl)coc2c1)c1cccnc1	29.0	58.8*
O=C(c1cccs1)N1CCN(S(=O)(=O)Cc2ccccc2)CC1	7.8	-1.0
COc1ccccc1NC(=O)CSc1nnc(-c2ccoc2C)n1CC1CCCO1 (configuration not stated)	-15.6	26.1
Cc1cc(C)c2c(N)c(S(=O)(=O)Cc3ccccc3)sc2n1	5.0	7.5
Cc1ccc(C(=O)n2nnc3ccccc32)cc1	68.2*	96.6*
CCC1CC2CC(NC(C)=O)C1C2 (configuration not stated)	3.6	47.4*
COC(=O)c1sc(NC(=O)CC(C)C)c(C(=O)OC)c1C	6.0	43.3*
CCOc1ccc(S(=O)(=O)NCc2ccc(OC)cc2)c2cccnc12	9.1	62.0*
COc1ccc(C(=O)N(Cc2ccccc2)Cc2cc3cc4c(cc3[nH]c2=O)OCCO4)cc1	1.7	-9.7
Cc1ccc(NC(=O)c2oc3ccc(S(=O)(=O)N4CCC5(CC4)OCCO5)cc3c2C)cc1C	0.8	-3.4
Cc1ccc2cc3c(nc2c1)N(Cc1ccco1)CC3	2.4	-4.9
CN(C)S(=O)(=O)c1ccc(S(=O)(=O)N2CCCC2)cc1	5.3	6.4
O=C1C(CCS(=O)c2ccccc2)C(=O)N(c2ccccc2)N1c1ccccc1 (configuration not stated)	9.1	3.2
Cc1ccc(-n2nc3c(c2NC(=O)c2ccccc2Br)CS(=O)C3)cc1 (configuration not stated)	2.5	-3.5
SMILES	FXIIa inh	FXIa inh
COc1ccc(-n2cnnc2SCC(=O)Nc2nc(C)c(Cl)cc2Cl)cc1	5.2	3.5
O=C(O)Cn1c(SCc2cccc3ccccc23)nc2ccccc21	3.6	-1.0
COc1ccc2c(c1)c(=O)oc1cc(OCC(=O)N3CCc4ccccc4C3)ccc12	-1.4	-4.6
COc1cccc(C(=O)N(Cc2ccccc2)Cc2cc3cc4c(cc3[nH]c2=O)OCCO4)c1	4.5	47.3*
Cc1cccc(CSc2nnc(-c3cccs3)n2Cc2ccco2)c1	-2.9	-6.5
O=C(Oc1ccc(Cl)c2cccnc12)c1ccco1	36.8*	7.3
O=C(CCCN1C(=O)c2ccccc2C1=O)NCC1CCCO1 (configuration not stated)	-11.1	44.1*
COc1ccc(C(=O)n2nc(-c3ccccc3)nc2N)cc1OC	62.4*	1.4
Cc1ccc(NC(=O)C2(S(=O)(=O)c3ccc(C)cc3)CC2)cc1	30.1*	0.3
COc1ccc2c(c1)c1ccccc1n2C	4.7	1.2
Cc1cc(=O)[nH]c(-n2[nH]c(C)cc2=O)n1	2.8	47.9*
Cc1cc2ncn(CCOc3ccccc3C#N)c2cc1C	3.0	2.9
Cn1nnnc1SCC(=O)N(C1CCCCC1)C1CCCCC1	-14.3	105.5*
COc1ccc(S(=O)(=O)N2CCC(C(=O)NC3CC3)CC2)cc1Cl	-0.8	-1.3
COC(=O)c1ccc(NC(=O)c2ccccc2SC)cc1	6.7	0.6
O=C(Nc1ccc(Cl)cc1)N1CCC(c2nc(-c3ccccc3Cl)no2)CC1	7.0	-10.6
CCn1c(SCC(=O)c2[nH]c(C)c(C(C)=O)c2C)nnc1-c1ccccc1	-9.8	41.3*
COc1ccc(OC)c(NC(=O)Cc2coc3cc(C)cc(C)c23)c1	-2.7	-2.2
CS(=O)(=O)N(Cc1ccccc1)c1ccccc1C(=O)N1CCN(c2ccccc2)CC1	5.8	-1.9
COc1ccc(C2N=C(N)N=C(N)N2c2ccccc2OC)cc1OC (configuration not stated)	1.8	-4.0
CCOc1ccccc1OC(=O)c1ccco1	4.6	4.1
Cc1ccc(S(=O)(=O)NC2(C(=O)O)CCCCC2)cc1	16.0	-2.9

High-throughput results deposited in PubChem BioAssay by PCMD.
